# Screening data as filed in PubChem.
# Most compounds without a hit are left out; they make up all but 6.3% or so of the library.
# ATXN2 expr inh = ATXN2 expression inhibition. HEK-293 ATXN2-luciferase reporter, luminescence, 24 h. Potency, µM (titrated, usually from 57 µM), for inactives: at the highest dose activity change, negative = inhibition, actives largely listed as inhibitors. 0.72% of 360,000 active; also: % is scaled to controls: 0 for no effect and ±100 for the full control effect; nearly all actives have a fitted effect of over 55% in size
#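 ATXN2-luciferase reporter cells (luciferase flanked by upstream and downstream ATXN2 gene portions) were treated 24 h at 37 °C with compounds at up to 57 uM. SteadyGlo luminescence gave expression; GF-AFC fluorescence gave viability.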
# RORg inh = ROR gamma (mouse) transcription inhibition. Potency, µM (series often up to 53.6 µM), for inactives: at the top dose activity change, negative = inhibition, hits mostly inhibitors. AID 2551. 5.4% of 310,000 active. Drosophila S2 Gal4-RORgamma UAS-luciferase reporter, 20 h; also: % is scaled to controls: 0 for no effect and ±100 for the full control effect; nearly all actives have a fitted effect of over 60% in size
# Target sequence (P51450 whole entry, looked up, the tested form may be a part): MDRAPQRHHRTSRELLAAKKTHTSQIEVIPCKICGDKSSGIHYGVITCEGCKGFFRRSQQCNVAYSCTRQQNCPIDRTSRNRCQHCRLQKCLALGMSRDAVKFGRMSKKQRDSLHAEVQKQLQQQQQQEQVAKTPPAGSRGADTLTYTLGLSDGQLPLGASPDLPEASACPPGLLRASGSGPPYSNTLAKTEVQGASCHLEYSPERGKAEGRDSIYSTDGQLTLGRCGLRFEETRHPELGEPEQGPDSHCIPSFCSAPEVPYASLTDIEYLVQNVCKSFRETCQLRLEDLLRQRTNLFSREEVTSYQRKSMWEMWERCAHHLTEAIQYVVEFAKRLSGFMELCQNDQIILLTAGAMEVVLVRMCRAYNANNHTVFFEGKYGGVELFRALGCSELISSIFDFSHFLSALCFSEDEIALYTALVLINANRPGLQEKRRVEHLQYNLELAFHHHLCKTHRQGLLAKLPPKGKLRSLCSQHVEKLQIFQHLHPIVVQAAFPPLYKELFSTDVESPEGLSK
#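 Using a luciferase readout, inhibitors were identified by reduced reporter activity in Drosophila cells coexpressing a copper-inducible Gal4–ROR gamma fusion and UAS-driven Photinus luciferase, incubated 20 hr after 700 uM copper sulfate.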
# S2 tox = cell viability loss in ATXN counter-screen. S2 cells (HEK-293 line with an ATXN2-luciferase reporter) viability, CellTiter-Fluor protease fluorescence, 24 h. Potency, µM (top dose mostly 56.7 µM), actives largely listed as cytotoxic. 0.49% of 400,000 active. AID 651635; also: nearly all actives have a fitted effect of over 40% in size
# Gal4-VP16 FLuc = inhibits Gal4-VP16 luciferase reporter, ROR gamma counter-screen; Drosophila S2 Gal4-VP16 UAS-luciferase, luminescence, 20 h; Potency, µM (doses to about 53.6 µM), inactives show at the top dose activity, negative = inhibition, actives largely listed as inhibitors; 3.5% of 310,000 active; AID 2546;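 also: Gal4-VP16 expression switched on by copper sulfate through the metallothionein promoter; % is scaled to controls: 0 for no effect and ±100 for the full control effect; nearly all actives have a fitted effect of over 50% in size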
# HepG2 tox-1 = counter-screen for TGF-b inhibitors: cytotoxicity in HepG2 cells; HepG2 CAGA-GFP viability, ATP luminescence, 18 h; Potency, µM (doses to about 46.1 µM), without a hit: at the top dose activity change, negative = cytotoxicity, hits mostly cytotoxic; 0.76% of 410,000 active; AID 588856
#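 HepG2 CAGA-GFP cells (1000/well, DMEM with 1% FBS) received compound, then TGF-beta at 500 pg/mL final, and were incubated 18 hours at 37 degrees C. Viability was read by CellTiter-Glo luminescence. Media-only wells were set as complete cell-killing and DMSO as no toxicity.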
# TGFb SMAD3 inh = inhibitors of TGF-b signaling. HepG2 CAGA-GFP TGF-b/SMAD3 reporter, GFP fluorescence, 18 h; TGF-beta stimulated, 500 pg/mL final. Potency, µM (highest dose often 46.1 µM), without a hit: top-dose activity, negative = inhibition, hits mostly inhibitors. 1.2% of 410,000 active. AID 588855; also: % is scaled to controls: 0 for no effect and ±100 for the full control effect; nearly all actives have a fitted effect of over 65% in size
#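 GFP signal (ex488/em500-530) from TGF-beta-stimulated HEPG2 CAGA-GFP cells, 500 pg/mL final, 18 h at 37 degrees C in DMEM plus 1% FBS, normalized to unstimulated and DMSO-stimulated controls.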
# TGFb CAGA inh = confirmation of TGF-b signaling inhibitors in HepG2 reporter cells; shares compounds with TGFb SMAD3 inh; HepG2 CAGA-GFP TGF-b reporter, GFP fluorescence, 18 h; cells stimulated with TGF-beta, 500 pg/mL; Potency, µM (top dose mostly 46.1 µM), without a hit: at the top dose activity, negative = inhibition, usual class: inhibitors; 63% of 1,600 active; also: % is scaled to controls: 0 for no effect and ±100 for the full control effect; nearly all actives have a fitted effect of over 65% in size
# HepG2 tox-2 = toxic to HepG2 cells in TGF-b counterscreen | shares compounds with TGFb SMAD3 inh | HepG2 CAGA-GFP viability, ATP luminescence, 18 h; cells stimulated with TGF-beta, 500 pg/mL | Potency, µM (top dose mostly 46.1 µM), for inactives: at the highest dose activity, negative = cytotoxicity, actives largely listed as inhibitors | 27% of 1,600 active; also: % is scaled to controls: 0 for no effect and ±100 for the full control effect; nearly all actives have a fitted effect of over 70% in size
# CCL64 TGFb inh = orthogonal confirmation of TGF-b inhibitors in CCL64 cells; shares compounds with TGFb SMAD3 inh; CCL64 CAGA-GFP reporter, TGF-b stimulated, GFP fluorescence, 18 h; Potency, µM (series often up to 46.1 µM), for the others: at the top dose activity, negative = inhibition, most hits filed as inhibitors; 41% of 1,600 active; AID 720536; also: nearly all actives have a fitted effect of over 65% in size
# TGFb COP inh = validation of TGF-b inhibitors in HepG2 COP promoter reporter. shares compounds with TGFb SMAD3 inh. HepG2 COP-GFP TGF-b reporter, GFP fluorescence, 18 h; cells stimulated by added recombinant TGF-beta. Potency, µM (doses to about 46.1 µM), inactives show at the highest dose activity, negative = inhibition, usual class: inhibitors. 3% of 1,600 active. AID 720537; also: nearly all actives have a fitted effect of over 70% in size
# An asterisk follows results filed as active; i = inactive; ? = inconclusive; / = not tested or not shown. Calls follow the shape of the dose curve; as a rule, active = well fitted curve in the direction sought with a large enough effect; inconclusive = small, poorly fitted or top-dose-only effect, or another doubt; inactive = no such curve, though single readings can be large; an effect the other way counts as inactive or inconclusive. Potency is read from the fitted curve at half-maximal effect.
SMILES,ATXN2 expr inh,RORg inh,S2 tox,Gal4-VP16 FLuc,HepG2 tox-1,TGFb SMAD3 inh,TGFb CAGA inh,HepG2 tox-2,CCL64 TGFb inh,TGFb COP inh
CC(C)C[C@@H](CN1CCC[C@@H]1CN1C(=S)NC[C@@H]1Cc1ccc(O)cc1)N1C[C@H](Cc2ccccc2)N(CCc2ccccc2)C1=S,?,/,?,/,-6%,16µM*,?,-30%,?,26%
CC(=O)N1C[C@H]2CON(C)[C@H]2C[C@H]1c1ccc(-c2ccc(C#N)cc2)cc1,6%,/,i,/,-5%,6%,/,/,/,/
CCOc1ccc(CCN2C(=S)N([C@@H](CC(C)C)CN3CCC[C@@H]3CN3C(=S)NC[C@@H]3Cc3ccccc3)C[C@@H]2Cc2ccc(O)cc2)cc1,-23%,/,i,/,-16%,7.9µM*,?,?,?,27%
CC(NC(=O)c1ccccc1)C(=O)OCn1nnc2ccccc2c1=O (configuration not stated),-10%,/,i,/,-33%,5%,/,/,/,/
Cc1ccc2nc(SCC(=O)Nc3cc(C(F)(F)F)ccc3N3CCOCC3)[nH]c2c1,-20%,16%,?,-20%,-20%,10µM*,1.8µM*,-9%,0.73µM*,-19%
O=[N+]([O-])c1c(Nc2ccc(O)cc2)cc(Cl)c2nonc12,/,5.6µM*,/,4.5µM*,5µM*,2.8µM*,3.3µM*,3.7µM*,2.9µM*,4.6µM*
CN=c1sc2c(n1C)C(=O)c1ccccc1C2=O,?,/,/,/,2.2µM*,1.4µM*,1.8µM*,2.6µM*,5.2µM*,4.6µM*
COc1ccc(C(c2c(O)ccc3ccccc23)N2CCOCC2)c(OC)c1 (configuration not stated),-48%,-9%,/,-26%,-114%,6.3µM*,?,23µM*,?,?
COc1ccc(-c2[nH]ncc2-c2csc(C)n2)c(O)c1,/,-43%,i,?,-3%,-16%,/,/,/,/
Cc1ccc(-n2c(SCC(N)=O)nc3c(c2=O)C2(CCCC2)Cc2ccccc2-3)cc1,-24%,27%,i,?,11%,8.9µM*,13µM*,15µM*,?,19%
Cc1ccc(S(=O)(=O)Nc2cccc3c2O[C@H](CN(C)Cc2ccc(-c4ccccc4)cc2)[C@@H](C)CN([C@H](C)CO)C3=O)cc1,-23%,/,?,/,-23%,10µM*,16µM*,-4%,?,40%
CC(C)C[C@H]1CN([C@@H](CC(C)C)CN2CCC[C@@H]2CN2C(=S)NC[C@@H]2Cc2ccc(O)cc2)C(=S)N1CCc1ccccc1,?,/,?,/,-20%,10µM*,13µM*,?,16µM*,54%
CCOC(=O)c1c(C)[nH]c(C)c1S(=O)(=O)N1CCCC(C(=O)N2CCN(c3cccc(C)c3C)CC2)C1 (configuration not stated),6%,/,i,/,-52%,?,/,/,/,/
